# Data from publication PMC12136788.
# Whole data set: some 24,000 sequences, median “enrichment r” near 0.99, cut for the highest 2% near 3.7. The list is a sample of the results.
# B1: chr1:163117127:163117128:-_ENSG00000143248_ENST00000313961|hu_mus|hu_hu_hu_mus_False|78_98 (ssRNA)
# RNA: GGGAGUUCUACAGUCCGACGAUCUGCUACAAAGGAUGGAGGAAAUAUCACAGGGCAUGAUUUCAUAGCCUGACCAGAUGACUACUUGAUUAGCUCCUUAUAAAAUUCAGAGCGCACAAAGCGGGGCAGAGAAUCCUUCUCCAUCAACAGAGGAUUGAGCAUCA
# B2: chr3:131220538:131220539:-_ENSG00000114686_ENST00000264995|hu_mus|motif|central (ssRNA)
# RNA: GGGAGUUCUACAGUCCGACGAUCUUCUUCAGAAAGAUGUUCAUCCCACCAAGUACUACUCUUGCUGUGGAGAUUUCGGACAAAGAACAAGAUAUUCUUUCUUCUCUCUAAGCCGGGGUCAGCACCUAGGCCUCUGGCGCCACACAACAGAGGAUUGAGCAUCA
# B3: chr6:82862619:82862620:-_ENSMUSG00000000627_ENSMUST00000000641|mus_mus|FALSE|FALSE (ssRNA)
# RNA: GGGAGUUCUACAGUCCGACGAUCAACCUGCUUGUAAUUUCCUACACACUUUUCUGGGUUCCUUUUGUCAUCCCUCAAUAGCUAGAAUGUUGUGAAGUUCAUUUUAAAUGGAAGCCAAGGAAAGAGGGCUCAGCCUCCACUCCACAACAGAGGAUUGAGCAUCA
# B4: chr4:107545374:107545375:+_ENSMUSG00000028613_ENSMUST00000106731|mus_mus|FALSE|FALSE (ssRNA)
# RNA: GGGAGUUCUACAGUCCGACGAUCGUUGAUGGAUAGCCACAAAGCAUAAUUUUAUUUACAAAAAAAUCAAGCCCCUCAAACCUAAAAAAGCUCUCAACUCAAACAUCCUCUGUAAAUACUGUAUUCAAAUGAUGAGUGAAGUUUCAACAGAGGAUUGAGCAUCA
# B5: chr1:174973770:174973771:+_ENSG00000116161_ENST00000406752|hu_mus|FALSE|FALSE (ssRNA)
# RNA: GGGAGUUCUACAGUCCGACGAUCGAGUUCCGUCUCAAUCUUGGACUUUUCACUUGUAAGAGUAUCACGUAGUCUUUUCCUAGUGGACUUUUCCAGCAAUACUUUGACCUCUUCUAGGUCUUUCUGCAACUCUUCCAAAACGGACAACAGAGGAUUGAGCAUCA
# B6: chr22:19452774:19452775:-_ENSG00000070010_ENST00000399523|hu_hu|hu_hu_hu_mus_False|1_68 (ssRNA)
# RNA: GGGAGUUCUACAGUCCGACGAUCCUUCUCAUUGUAGUUGAUAGCAAUCACAUCUCCAGUCGUCAGACAGGCAAAGUUUCUCAAUGCAUUUUCUAAUACCGCUUUAGGGUUGGUAAUAUCCAGGAAGUCUGGGCUCUGAGGUUGCAACAGAGGAUUGAGCAUCA
# B7: 64993253_64993373_409_3pUTR_ENSMUSG00000029920_ENSMUST00000031984|mouse|control|control (ssRNA)
# RNA: GGGAGUUCUACAGUCCGACGAUCCUUCAGCACUAAGAGAAAUUGGUGACGAAGGACGGGCCUGGGAGGGCUGAGGGGCUGCUUCGGGUGCUUCCUCAAUCUUACUCCUUUUCUCAAAGCGAAAACGGUCCAAGUUGAAAAGAUCAACAGAGGAUUGAGCAUCA
# B8: chr2:160855017:160855018:-_ENSMUSG00000057133_ENSMUST00000039782|mus_hu|FALSE|FALSE (ssRNA)
# RNA: GGGAGUUCUACAGUCCGACGAUCAUCCUUUUCGAGCUCUUCCAUUGUGGCCCAUUUACAAUGUAAGUAGGAAAAAUUUCUAUACUUAACGUAGAACAGCUCCAAGUCGAACGGAGGUUCUCCUGGGUGAACCUCCUGGACAGUCAACAGAGGAUUGAGCAUCA
# B9: chr14:63761926:63761927:+_ENSMUSG00000021939_ENSMUST00000006235|mus_mus|FALSE|FALSE (ssRNA)
# RNA: GGGAGUUCUACAGUCCGACGAUCCUGCCAAUGUCAAGCAGAGGGAGAAUUGGUUUAUUGGCACAGACAUUCCUUGUUAAACUACAGGGUUAAGUGGUAACUACAACAAAAAGCAAGUUUUUUUUUCCAGACUAGUUUCAUUGUCAACAGAGGAUUGAGCAUCA
# B10: chr1:23381596:23381597:+_ENSG00000004487_ENST00000356634|hu_hu|motif|central (ssRNA)
# RNA: GGGAGUUCUACAGUCCGACGAUCAGUUGGUAGGGGUUUUAUCCUCUUAUAGAUGCCGAAGUUGAUAAGACCAUGACGCUCGGAAUAACUGUGAACUCGGUGGACAAGCACAGUAUCACUGUUAUAAGGUGCUUCUAAUUGUUGCAACAGAGGAUUGAGCAUCA
# B11: chr1:220276048:220276049:+_ENSG00000067704_ENST00000302637|hu_hu|hu_hu_hu_mus_True|18_88 (ssRNA)
# RNA: GGGAGUUCUACAGUCCGACGAUCGCAAAUUGCCUGGUUGGCGGGAAUCGUCCAAGGCUGGGUGGUCCAAACUAAAACGCUAACAGGGGAUGAGGCAUCUGUAAGAGACUCCAACUUUGGAGAAGGCCUCAGGAGGGGGAAUCUCAACAGAGGAUUGAGCAUCA
# B12: chr11:111909998:111909999:+_ENSG00000150768_ENST00000533297|hu_hu|FALSE|FALSE (ssRNA)
# RNA: GGGAGUUCUACAGUCCGACGAUCACCCUUCCCUUUGGUCCAGCAGGAGUAGCUGGGCAGGGUGCUGAAGGUGUAGGAGCUAAAGGCUGGGGAGUUGGAGGAACAGCGGCCACCGGGGGUGGGGUAGGUGGUGGCACUUGUGGUCAACAGAGGAUUGAGCAUCA
# B13: 91020203_91021877_1494_CDS_ENSMUSG00000030091_ENSMUST00000032179|mouse|control|control (ssRNA)
# RNA: GGGAGUUCUACAGUCCGACGAUCCAUGACCCCCUUGACGGUGACUGUGGCAACCAUGGAGCUUGACGAAGACCAGCUGAAGUUCCCACUGCCCCCAUGGGCCUUUAUGGUAUACUGAUAGGCGCCUGUCUUUGGUUGCCAUGGCAACAGAGGAUUGAGCAUCA
# B14: chr7:7679991:7679992:-_ENSG00000106399_ENST00000396682|hu_hu|hu_hu_hu_mus_False|88_98 (ssRNA)
# RNA: GGGAGUUCUACAGUCCGACGAUCUGGGAUGAAUCUUUUCCAGCCUCCCUACGAAGCACACGGGCCGGUCGAUAUACUGUGGUAACAUGCUGGCGUUGACGCGCGCUUUGGGGAGCUGCAUUAUGUCCUCCAUGAUUCUGCCGCCAACAGAGGAUUGAGCAUCA
# B15: chr8:104075188:104075189:+_ENSG00000155097_ENST00000518738|hu_hu|motif|central (ssRNA)
# RNA: GGGAGUUCUACAGUCCGACGAUCCUUCCUAAACAAGGUGACAUUACACAGGUAACUGUCUUGGUCCUCUGAAAGAACAUUGCGGGACCUUGGAACUACCAUUUCGGCUAGUGUUUCAUACUGCUUAAUCCAGUCGUUGUGGUUCAACAGAGGAUUGAGCAUCA
# B16: chr8:122087627:122087628:-_ENSMUSG00000034189_ENSMUST00000036049|mus_hu|FALSE|FALSE (ssRNA)
# RNA: GGGAGUUCUACAGUCCGACGAUCUAGUUACAAAAUAAUACUUUUCAGUAGUCUUUCUUGAUGCACAUUUAAAAACCAGCACAACUCCUCUAGUGAAAUGGUCAAUUUCCCUUAAAAAACAACAUCUGAAAUUAUAAGACCUGACAACAGAGGAUUGAGCAUCA
# B17: chr3:132387698:132387699:+_ENSG00000081307_ENST00000264991|hu_hu|FALSE|FALSE (ssRNA)
# RNA: GGGAGUUCUACAGUCCGACGAUCUUGAACUUUACUUAAUCCUGCUUGAUGAGGUUGGAAGAAAAGUCUAUUCAUAUUGGCUAGUUCCACCUUGUCAUAAUCAAAGAGUAGCAACUUACCAAUGCCACAUCUUGUCAGCAUUUCCAACAGAGGAUUGAGCAUCA
# B18: chr6:40197388:40197389:+_ENSMUSG00000057716_ENSMUST00000061740|mus_mus|mus_mus_mus_hu_False|18_58 (ssRNA)
# RNA: GGGAGUUCUACAGUCCGACGAUCGAGACACUGGGGUGGAUUUAUUCCACCUCUGUUUGGGUGCUAGCCACUAAGACAGCUAUUUUGGGAUUCAUGGCCUUGAAUAUCAAGAGGGAAGGGACGAGAAUGGAAAGAGUCAAGAGUCAACAGAGGAUUGAGCAUCA
# B19: chr11:98549071:98549072:+_ENSMUSG00000017221_ENSMUST00000017365|mus_hu|FALSE|FALSE (ssRNA)
# RNA: GGGAGUUCUACAGUCCGACGAUCAUCCAGCUUGUCCAGGAACUCAUAGACCCGGGCGUGAUAAUAGUAACACUUUGCGGCUACAAGGUCUAGGGCCCGGCGGUUCUGAGUACUGAUCUUCUGCAUCAGAUCAUCAGAGAUCUUCAACAGAGGAUUGAGCAUCA
# B20: chr15:103023242:103023243:-_ENSMUSG00000009575_ENSMUST00000118152|mus_mus|motif|central (ssRNA)
# RNA: GGGAGUUCUACAGUCCGACGAUCAACUAGCAGCAUUGAUGAGGGGUUAAGGGAUUGGGGACAGAAACUCACCAAGGUCACGGAGUACUUCCAAACUUGGAAGUAGCUCAGUGAGGGCUAAAAAAACUUCGACUGAAGGUAUCCCAACAGAGGAUUGAGCAUCA
# B21: chr7:99968543:99968544:+_ENSMUSG00000030643_ENSMUST00000032879|mus_mus|FALSE|FALSE (ssRNA)
# RNA: GGGAGUUCUACAGUCCGACGAUCAAAGACCCUGAGUGAAUCUUCGGACUAGGCACGUCUUUCCCACUCCAGCGUUGCCAAUUAAAACAAUUUUGAACAGGAAAUCAUAAUCUUCCAUACUCAUUUACACAGCUGGUUUGGGAUCAACAGAGGAUUGAGCAUCA
# B22: chr4:56883625:56883626:-_ENSMUSG00000055296_ENSMUST00000068792|mus_mus|FALSE|FALSE (ssRNA)
# RNA: GGGAGUUCUACAGUCCGACGAUCUAUAGGCGUGCGCCACCACGCCCGGGUUUAAAAUGUGUAGACCAGGCUGGCCUCGAACUCGCGAUCCUCCUGCUUCUGCCUCCUUCAGCAAAUCCUACUGGCGUGCGCCACCACAACCAGCAACAGAGGAUUGAGCAUCA
# Target: T1, UNK ZnF1-3 (human, UniProt Q9C0B0 31-174)
# T1 sequence: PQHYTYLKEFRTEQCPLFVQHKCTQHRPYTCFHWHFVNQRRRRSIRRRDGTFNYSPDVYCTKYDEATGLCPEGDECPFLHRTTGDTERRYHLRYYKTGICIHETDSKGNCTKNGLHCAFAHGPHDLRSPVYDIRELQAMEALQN
# Assay: nsRBNS (natural sequence RNA bind-n-seq); RBNS binding buffer (assumed for nsRBNS): 25 mM Tris pH 7.5, 150 mM KCl, 3 mM MgCl2, 0.01% Triton X-100, 500 ug/ml BSA, 20 U/ml SUPERase-In, 4 C; UNK is unkempt and MSI1 is Musashi-1; names of the RNAs are library labels; protein concentration not given here; high values mean tight binding
row,Binder,binding signal [enrichment R]
1,B1,1.46
2,B2,0.785
3,B3,0.841
4,B4,1.47
5,B5,0.405
6,B6,1.02
7,B7,1.21
8,B8,0.672
9,B9,1.12
10,B10,0.878
11,B11,2.21
12,B12,1.76
13,B13,0.642
14,B14,0.573
15,B15,0.508
16,B16,1.2
17,B17,0.799
18,B18,1.36
19,B19,0.693
20,B20,1.29
21,B21,1.1
22,B22,0.972
